We go through 34 molecules from the supplement of paper PMC8975748.

Structures can show the parent of a compound that is named as a salt.

This test has as its system Saccharomyces cerevisiae BY4741 SeMeCo community. As to the kind of experiment: z-score of subpopulation abundance vs DMSO median, subpopulation auxotrophic for LM; higher = larger share of this subpopulation than in DMSO controls. Particulars: 10 µM; 24 h; SM minimal medium; subpopulation (auxotrophy): LM. As for the experimental part:
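Fluorescent four-plasmid SeMeCo (self-establishing metabolically cooperating S. cerevisiae BY4741 community; plasmids pH-mRuby2, pL-mWasabi, pU-eCFP, pM-TagRFP657) was grown 24 h in minimal SM medium with each Selleck FDA-approved drug at 10 µM in 384-well plates. Cells were fixed and imaged by high-content confocal microscopy. For each auxotrophic subpopulation (and the prototroph), a z-score gives the deviation from the DMSO vehicle-control population median.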
Turning to `C=CC[C@]1(O)CC[C@H]2[C@@H]3CCC4=CC(=O)CCC4=C3C=C[C@@]21C` [Altrenogest], the “z-score of subpopulation abundance” value amounted to 0.15.
As for `C[C@H]1O[C@H](O[C@H]2[C@H](O)[C@@H](O)[C@@H](O)[C@H](O)[C@@H]2O)[C@@H](N)C[C@@H]1NC(=N)C(=O)O` [Kasugamycin hydrochloride], the “z-score of subpopulation abundance” value amounted to 0.45.
For `COc1ccc(C=O)cc1` [p-Anisaldehyde], the “z-score of subpopulation abundance” value is -0.17.
As for `Cn1cc(C2=C(c3cn(C4CCN(Cc5ccccn5)CC4)c4ccccc34)C(=O)NC2=O)c2ccccc21`, the figure is -1.68; as for `N[C@@H]1C[C@H]1c1ccccc1` [Tranylcypromine (2-PCPA) HCl], -0.94.
As to `CN1[C@@H]2C[C@@H](OC(=O)[C@H](CO)c3ccccc3)C[C@H]1[C@@H]1O[C@@H]12` [Scopolamine HBr trihydrate], the “z-score of subpopulation abundance” value is -0.12.
As for `COc1cc2c(cc1OC)C1CC(=O)C(CC(C)C)CN1CC2` (centres undefined) [Tetrabenazine (Xenazine)], the figure is 0.75; as for `CNC1CC(N)C(O)C(OC2OC(CO)C(O)C3OC4(OC(C(N)CO)C(O)C(O)C4O)OC23)C1O` (centres undefined) [Hygromycin B], -0.12.
On to `CN(C)[C@@H]1C(=O)C(C(N)=O)=C(O)[C@@]2(O)C(=O)C3=C(O)c4c(O)cccc4[C@@](C)(O)[C@H]3C[C@@H]12` [Tetracycline HCl], for which the “z-score of subpopulation abundance” value was -0.24.
`Cc1cc(O)ccc1Cl` [Chlorocresol]: the “z-score of subpopulation abundance” value was -0.37.
Consider `C[N+](C)(C)CCCCCCCCCC[N+](C)(C)C` [Decamethonium Bromide], for which the “z-score of subpopulation abundance” value was -0.15.
Turning to `CN1c2ccccc2C(NCCCCCCC(=O)O)c2ccc(Cl)cc2S1(=O)=O` (centres undefined) [Tianeptine sodium], the “z-score of subpopulation abundance” value was -0.12.
Take `CC[C@@H](C(N)=O)N1CCCC1=O` [Levetiracetam]: the “z-score of subpopulation abundance” value is -0.55.
In the case of `C[N+]1(C)[C@@H]2C[C@@H](OC(=O)[C@H](CO)c3ccccc3)C[C@H]1[C@@H]1O[C@@H]12` [Methscopolamine], the “z-score of subpopulation abundance” value was -0.56.
As for `C=CN1CCCC1=O.II` [Povidone iodine], the figure is -0.46.
Turning to `COc1ccc(C(CN(C)C)C2(O)CCCCC2)cc1` (centres undefined) [Venlafaxine], the “z-score of subpopulation abundance” value was -0.51.
Turning to `CN(C)[C@@H]1C(=O)C(C(N)=O)=C(O)[C@@]2(O)C(=O)C3=C(O)c4c(O)ccc(Cl)c4[C@@](C)(O)[C@H]3C[C@@H]12` [Chlortetracycline HCl], the “z-score of subpopulation abundance” value is -0.46.
As for `CN(C)[C@@H]1C(=O)C(C(N)=O)=C(O)[C@@]2(O)C(=O)C3=C(O)c4c(O)cccc4[C@@](C)(O)[C@H]3[C@H](O)[C@@H]12` [Oxytetracycline Dihydrate], the “z-score of subpopulation abundance” value is -0.49.
`NC(=O)CN1CCCC1=O` [Piracetam]: the “z-score of subpopulation abundance” value came out at 1.96.
On to `CCN(C)C(=O)Oc1cccc([C@H](C)N(C)C)c1` [Rivastigmine Tartrate], for which the “z-score of subpopulation abundance” value is 0.
As to `Cc1cc(C(C#N)c2ccc(Cl)cc2)c(Cl)cc1NC(=O)c1cc(I)cc(I)c1O` (centres undefined) [Closantel], the “z-score of subpopulation abundance” value was found to be 1.19.
Take `C=C(C)[C@H]1Cc2c(ccc3c2O[C@@H]2COc4cc(OC)c(OC)cc4[C@@H]2C3=O)O1` [Rotenone (Barbasco)]: the “z-score of subpopulation abundance” value is -0.22.
As for `CN(C)C(=O)Oc1ccc[n+](C)c1` [Pyridostigmine Bromide], the figure is -0.35.
On to `CN[C@@H]1[C@@H](O)[C@@H](O[C@@H]2[C@@H](O)[C@H](O[C@H]3O[C@H]([C@@H](C)O)[C@@H](O)[C@H](O)[C@H]3N)[C@@H](N)C[C@H]2N)OC[C@]1(C)O` [Geneticin (G418 Sulfate)], for which the “z-score of subpopulation abundance” value was determined as 0.61.
In the case of `CC1(C)SC2C(N)C(=O)N2C1C(=O)O` (centres undefined) [6-Aminopenicillanic acid], the “z-score of subpopulation abundance” value is 0.56.
In the case of `Nc1ccncc1` [4-Aminopyridine], the “z-score of subpopulation abundance” value came to 0.74.
Consider `NCC(O)c1ccc(O)cc1` (racemic) [(+,-)-Octopamine HCl], for which the “z-score of subpopulation abundance” value turned out to be 0.
With `CN1C(=O)COc2c(C(=O)NC3CN4CCC3CC4)cc(Cl)cc21` (centres undefined) [Azasetron HCl], the “z-score of subpopulation abundance” value was 1.69.
Regarding `CC[C@H]1[C@@H]2C[C@H]3[C@@H]4N(C)c5ccccc5[C@]45C[C@@H]([C@@H]2[C@H]5O)N3[C@@H]1O` [Ajmaline], the “z-score of subpopulation abundance” value was -0.31.
As to `C[CH2][Hg][S]c1ccccc1C(=O)[O-].[Na+]` [Thimerosal], the “z-score of subpopulation abundance” value came to 13.9.
With `COc1ccc2c(c1)[C@]13CCCC[C@@H]1[C@H](C2)N(C)CC3` [Dextromethorphan hydrobromide hydrate], the “z-score of subpopulation abundance” value was -0.18.
As for `C[C@@H]1CC[C@H]2[C@@H](C)C(=O)O[C@@H]3O[C@@]4(C)CC[C@@H]1[C@]32OO4` [Artemisinin], the figure is -1.74.
Consider `CCOC(=O)Nc1ccc(NCc2ccc(F)cc2)cc1N` [Retigabine], for which the “z-score of subpopulation abundance” value is -0.12.
On to `O=C(O[C@H]1C[N+]2(CCCOc3ccccc3)CCC1CC2)C(O)(c1cccs1)c1cccs1` [Aclidinium Bromide], for which the “z-score of subpopulation abundance” value was -0.14.
